Outcome and AC50 data for 4 compounds are collected here from PubChem BioAssay (EPA / NIEHS).

What all share (conditions): mRNA level, 48 h; actives raise or lower the signal
Read-out in assay [1]: ATP-citrate lyase (ACLY), ACLY (gene 47)
Kind of assay: LTEA_HepaRG_ACLY: Life Technologies and Expression Analysis (LTEA) Assay for ATP-citrate lyase (ACLY) using HepaRG (AID 2283466). In short, it runs like this: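 Differentiated human HepaRG cells in serum-free induction medium exposed 48 h, in duplicate, to eight half-log concentrations from 100 uM top in 0.5% DMSO; ACLY mRNA measured by qRT-PCR, normalized to ACTB, GAPDH, POLR2A, fitted bidirectionally versus DMSO.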

Read-out in assay [2]: Peroxisomal acyl-coenzyme A oxidase 1 (ACOX1) gene, ACOX1 (gene 51)
Kind of assay: LTEA_HepaRG_ACOX1: Life Technologies and Expression Analysis (LTEA) Assay for Peroxisomal acyl-coenzyme A oxidase 1 (ACOX1) gene using HepaRG (AID 2283467). In short, it runs like this: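 Differentiated human HepaRG cells were exposed in duplicate for 48 h in serum-free induction medium to eight half-log concentrations up to 100 uM in 0.5% DMSO. ACOX1 mRNA was then quantified by TaqMan qRT-PCR, normalized to ACTB, GAPDH and POLR2A.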

Read-out in assay [3]: Alkaline Phosphatase, Placental (ALPP) gene, ALPP (gene 250)
Kind of assay: LTEA_HepaRG_ALPP: Life Technologies and Expression Analysis (LTEA) Assay for Alkaline Phosphatase, Placental (ALPP) gene using HepaRG (AID 2283468). In short, it runs like this: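 Expression of ALPP was quantified by qRT-PCR against three housekeeping genes in human HepaRG cultures treated for 48 h with an eight-point concentration series up to 100 uM. Activity in either direction was fitted relative to 0.5% DMSO.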

Read-out in assay [4]: Bcl-2 (BAD) gene, BAD (gene 572)
Briefly: LTEA_HepaRG_BAD: Life Technologies and Expression Analysis (LTEA) Assay for Bcl-2 (BAD) gene using HepaRG (AID 2283469). In short, it runs like this: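 Differentiated human HepaRG cells in serum-free induction medium were exposed in duplicate for 48 h to eight concentrations (top 100 uM, half-log steps, 0.5% DMSO). BAD mRNA was quantified by qRT-PCR normalised to ACTB, GAPDH and POLR2A, with bidirectional fitting versus DMSO.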

Read-out in assay [5]: Bcl-2 (BAX) gene, BAX (gene 581)
Kind of assay: LTEA_HepaRG_BAX: Life Technologies and Expression Analysis (LTEA) Assay for Bcl-2 (BAX) gene using HepaRG (AID 2283470). In short, it runs like this: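 Differentiated human HepaRG cells, plated 48 h then switched to serum-free induction medium, were exposed 48 h to 8 half-log concentrations up to 100 uM in 0.5% DMSO; BAX mRNA measured by qRT-PCR, normalized to ACTB, GAPDH, POLR2A.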

Read-out in assay [6]: adenosine kinase (ADK) gene, ADK (gene 132)
Briefly: LTEA_HepaRG_ADK: Life Technologies and Expression Analysis (LTEA) Assay for adenosine kinase (ADK) gene using HepaRG (AID 2283471). An outline of the steps:
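HepaRG (human liver), 48 h chemical exposure, 8-pt half-log series, top 100 uM, 0.5% DMSO vehicle. Readout: ADK mRNA by qRT-PCR vs housekeeping genes; bidirectional curve fit relative to DMSO baseline.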

Read-out in assay [7]: Alpha-fetoprotein (AFP) gene, AFP (gene 174)
Briefly: LTEA_HepaRG_AFP: Life Technologies and Expression Analysis (LTEA) Assay for Alpha-fetoprotein (AFP) gene using HepaRG (AID 2283472). In short, it runs like this:
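Human HepaRG cells plated 48 h, then switched to serum-free induction medium and exposed in duplicate for 48 h to 8-point half-log series from 100 uM in 0.5% DMSO. AFP mRNA by qRT-PCR, normalized to ACTB, GAPDH, POLR2A; bidirectional fit versus DMSO.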

Read-out in a further assay: BCL2L11 (gene 10018)
Briefly: LTEA_HepaRG_BCL2L11: Life Technologies and Expression Analysis (LTEA) Assay for Bcl-2 (BCL2L11) gene using HepaRG (AID 2283473). An outline of the steps:
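Cells were plated, cultured 48 h, switched to serum-free induction medium, then dosed in duplicate for 48 h at eight half-log concentrations up to 100 uM. Lysates underwent RNA isolation and TaqMan qRT-PCR; gain or loss versus DMSO was fitted.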

Read-out in assay [8]: Apolipoprotein A-V (APOA5) gene, APOA5 (gene 116519)
Kind of assay: LTEA_HepaRG_APOA5: Life Technologies and Expression Analysis (LTEA) Assay for Apolipoprotein A-V (APOA5) gene using HepaRG (AID 2283474). In short, it runs like this: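 Human liver HepaRG cells are treated 48 h with test chemicals (100 uM top, half-log dilutions, 0.5% DMSO). APOA5 mRNA induction or loss is measured by qRT-PCR relative to vehicle.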

Read-out in assay [9]: Apoptosis regulator Bcl-2 (Homo sapiens) (UniProt P10415)
Kind of assay: LTEA_HepaRG_BCL2: Life Technologies and Expression Analysis (LTEA) Assay for Bcl-2 gene using HepaRG (AID 2283475). An outline of the steps:
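Differentiated HepaRG cells in serum-free induction medium were exposed for 48 h to eight half-log concentrations up to 100 uM in 0.5% DMSO, in duplicate. BCL2 mRNA was quantified by TaqMan qRT-PCR normalised to ACTB, GAPDH and POLR2A, with bidirectional fitting versus DMSO.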

Read-out in assay [10]: Bcl-2 (BID) gene, BID (gene 637)
Kind of assay: LTEA_HepaRG_BID: Life Technologies and Expression Analysis (LTEA) Assay for Bcl-2 (BID) gene using HepaRG (AID 2283476). An outline of the steps: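 Differentiated HepaRG cells in serum-free induction medium were exposed in duplicate for 48 h to eight half-log concentrations up to 100 uM in 0.5% DMSO. BID mRNA was quantified by qRT-PCR, normalized to ACTB, GAPDH and POLR2A.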

Read-out in a further assay: Caspase-3 (Homo sapiens) (UniProt P42574)
Briefly: LTEA_HepaRG_CASP3: Life Technologies and Expression Analysis (LTEA) Assay for cysteine-aspartic acid protease (CASP3) using HepaRG (AID 2283477). In short, it runs like this: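 In HepaRG liver cells dosed for 48 h at up to 100 uM (eight-point, duplicate), CASP3 expression changes are scored by qRT-PCR. Activity is fitted in both directions with 0.5% DMSO as baseline.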

Read-out in assay [11]: Cytochrome P450 (CYP24A1), CYP24A1 (gene 1591)
Briefly: LTEA_HepaRG_CYP24A1: Life Technologies and Expression Analysis (LTEA) Assay for Cytochrome P450 (CYP24A1) using HepaRG (AID 2283478). An outline of the steps:
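Human liver HepaRG cultures receive each chemical for 48 h across an eight-point half-log series topping at 100 uM in 0.5% DMSO. Induction or suppression of CYP24A1 mRNA is scored relative to vehicle after housekeeping-gene normalization.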

Read-out in assay [12]: Cytochrome P450 (CYP1A2), CYP1A2 (gene 1544)
Kind of assay: LTEA_HepaRG_CYP1A2: Life Technologies and Expression Analysis (LTEA) Assay for Cytochrome P450 (CYP1A2) using HepaRG (AID 2283479). An outline of the steps:
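Assesses CYP1A2 mRNA in human HepaRG liver cells after 48 h chemical exposure at up to 100 uM. Values come from qRT-PCR with bidirectional curve fitting relative to DMSO.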

Read-out in assay [13]: cysteine-aspartic acid protease (CASP8), CASP8 (gene 841)
Briefly: LTEA_HepaRG_CASP8: Life Technologies and Expression Analysis (LTEA) Assay for cysteine-aspartic acid protease (CASP8) using HepaRG (AID 2283480). An outline of the steps:
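Differentiated human HepaRG cells, plated 48 h then switched to serum-free induction medium, were exposed in duplicate for 48 h to 8 half-log concentrations up to 100 uM in 0.5% DMSO. CASP8 mRNA was quantified by qRT-PCR, normalized to ACTB/GAPDH/POLR2A.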

Read-out in assay [14]: Cytochrome P450 (CYP2B6), CYP2B6 (gene 1555)
Briefly: LTEA_HepaRG_CYP2B6: Life Technologies and Expression Analysis (LTEA) Assay for Cytochrome P450 (CYP2B6) using HepaRG (AID 2283481). An outline of the steps: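 Using 48 h treatment of HepaRG cells in serum-free induction medium, concentrations spanned half-log steps from 100 uM in 0.5% DMSO vehicle. CYP2B6 mRNA induction or loss is scored by qRT-PCR against DMSO.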

Read-out in assay [15]: Cytochrome P450 2C19 (Homo sapiens) (UniProt P33261)
Kind of assay: LTEA_HepaRG_CYP2C19: Life Technologies and Expression Analysis (LTEA) Assay for CYP2C19 using HepaRG (AID 2283482). An outline of the steps:
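Human HepaRG liver cells received test chemicals for 48 h (highest 100 uM, half-log dilutions in 0.5% DMSO). CYP2C19 mRNA induction or loss is read by multiplexed qRT-PCR and fitted in both directions versus vehicle.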

Read-out in the next assay: CYP2C8 (gene 1558)
Briefly: LTEA_HepaRG_CYP2C8: Life Technologies and Expression Analysis (LTEA) Assay for CYP2C8 using HepaRG (AID 2283483). In short, it runs like this:
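Differentiated human HepaRG cells were exposed for 48 h in serum-free induction medium to eight half-log concentrations up to 100 uM in 0.5% DMSO, in duplicate. CYP2C8 mRNA was measured by TaqMan qRT-PCR, normalized to ACTB, GAPDH and POLR2A, and fitted bidirectionally against DMSO.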

Read-out in another assay: CYP2E1 (gene 1571)
Briefly: LTEA_HepaRG_CYP2E1: Life Technologies and Expression Analysis (LTEA) Assay for CYP2E1 using HepaRG (AID 2283485). An outline of the steps: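 HepaRG cells in serum-free induction medium exposed 48 h to test chemicals, 8 half-log concentrations up to 100 uM in 0.5% DMSO, duplicate. CYP2E1 mRNA by qRT-PCR, normalized to ACTB, GAPDH, POLR2A; bidirectional fit versus DMSO.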

Read-out in a further assay: CYP2C9 (gene 1559)
Kind of assay: LTEA_HepaRG_CYP2C9: Life Technologies and Expression Analysis (LTEA) Assay for CYP2C9 using HepaRG (AID 2283484). An outline of the steps: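 Differentiated human HepaRG cells were exposed 48 h in serum-free induction medium to eight half-log concentrations up to 100 uM in 0.5% DMSO. CYP2C9 mRNA was measured by qRT-PCR, normalized to ACTB, GAPDH and POLR2A, and fitted bidirectionally against DMSO.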

A word on the AC50: it is the concentration giving half of the maximal activity seen.

Activity calls are given as the source filed them. Rule for the calls: active = hit-call score of the fitted dose curve at least 0.9, where 1 is the maximum; inactive = score below 0.9.

Sequence of Apoptosis regulator Bcl-2 (Homo sapiens) (P10415 whole entry, looked up): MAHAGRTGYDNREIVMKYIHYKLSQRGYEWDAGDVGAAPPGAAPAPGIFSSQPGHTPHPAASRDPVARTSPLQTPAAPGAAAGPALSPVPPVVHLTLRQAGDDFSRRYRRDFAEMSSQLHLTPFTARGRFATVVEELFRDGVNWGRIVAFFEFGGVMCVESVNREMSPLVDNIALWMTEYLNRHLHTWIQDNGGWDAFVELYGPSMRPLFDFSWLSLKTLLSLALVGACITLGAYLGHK
Sequence of Cytochrome P450 2C19 (Homo sapiens) (P33261 whole entry, looked up): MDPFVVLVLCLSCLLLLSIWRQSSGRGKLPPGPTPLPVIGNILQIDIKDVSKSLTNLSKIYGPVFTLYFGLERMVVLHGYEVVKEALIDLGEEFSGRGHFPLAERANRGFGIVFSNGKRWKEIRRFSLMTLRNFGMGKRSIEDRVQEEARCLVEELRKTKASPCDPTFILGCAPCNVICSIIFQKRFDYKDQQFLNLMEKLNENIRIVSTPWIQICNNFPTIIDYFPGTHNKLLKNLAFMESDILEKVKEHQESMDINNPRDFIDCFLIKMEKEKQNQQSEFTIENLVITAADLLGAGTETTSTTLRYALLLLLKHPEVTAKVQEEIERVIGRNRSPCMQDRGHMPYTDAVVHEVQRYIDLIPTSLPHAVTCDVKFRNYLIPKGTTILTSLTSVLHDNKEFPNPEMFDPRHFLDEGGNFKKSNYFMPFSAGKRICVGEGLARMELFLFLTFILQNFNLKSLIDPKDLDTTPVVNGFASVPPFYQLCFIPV
Sequence of Caspase-3 (Homo sapiens) (P42574 whole entry, looked up): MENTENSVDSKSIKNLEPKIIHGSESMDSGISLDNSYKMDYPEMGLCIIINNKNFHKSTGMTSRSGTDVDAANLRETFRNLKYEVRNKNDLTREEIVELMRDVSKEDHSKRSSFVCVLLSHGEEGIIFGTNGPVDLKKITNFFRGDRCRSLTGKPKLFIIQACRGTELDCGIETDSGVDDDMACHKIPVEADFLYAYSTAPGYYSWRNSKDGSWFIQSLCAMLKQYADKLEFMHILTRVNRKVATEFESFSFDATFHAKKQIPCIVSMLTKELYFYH

Take `O=S(=O)(O)C(F)(F)C(F)(F)C(F)(F)C(F)(F)F`: the compound was classed as inactive in assay [1], in assay [2], in [3], in [4], in [5] and in assay [6]. The outcome (in [7]; in the assay with BCL2L11 (gene 10018); in [8]; in assay [9]; in [10]; with Caspase-3 (Homo sapiens)) was inactive. The result (in assay [11]; in assay [12]; in assay [13]; in assay [15]; in the assay with CYP2C8 (gene 1558); with CYP2E1 (gene 1571)) was inactive. The AC50 in assay [14] is 52.5 µM (active).
`CCSC(=O)N(CC)C1CCCCC1`: the outcome in assay [1], in assay [2], in assay [3], in [4], in [5] and in assay [6] was inactive. Besides, the compound was called inactive (in [7]; in the assay with BCL2L11 (gene 10018); in assay [8]; in assay [9]; in [10]; with Caspase-3 (Homo sapiens)). The outcome (in assay [11]; in assay [12]; in assay [13]; in assay [15]; with CYP2C9 (gene 1559); with CYP2E1 (gene 1571)) was inactive. The AC50 in assay [14] is 32.9 µM (active).
In the case of `CC(C)C(=O)OCC(C)(C)C(OC(=O)C(C)C)C(C)C` (stereo unspecified), the result in [1], in assay [2], in assay [3], in [4], in assay [5] and in assay [6] was inactive. Moreover, the compound was classed as inactive (in [7]; with BCL2L11 (gene 10018); in [8]; in assay [9]; in [10]; with Caspase-3 (Homo sapiens)). Also, the outcome (in assay [11]; in assay [12]; in [13]; in [14]; in [15]; with CYP2C8 (gene 1558)) was inactive. Also, in the assay with CYP2E1 (gene 1571), the call was inactive.
As to `O=C(O)C(F)(F)C(F)(F)C(F)(F)C(F)(F)C(F)(F)F`, the compound was classed as inactive (in [1]; in assay [3]; in assay [4]; in [5]; in assay [7]; in the assay with BCL2L11 (gene 10018)). Also, the result in [8], in assay [9], in [10], in [11], in [12] and in assay [13] was inactive. In addition, the result in the assay with CYP2E1 (gene 1571) was inactive. In addition, the AC50 in [2] is 9.92 µM (active); in [6] it was 3 µM (active); with Caspase-3 (Homo sapiens), 9.92 µM (active); in assay [14], 19.6 µM (active); in assay [15] it was 5.35 µM (active); in the assay with CYP2C8 (gene 1558), 8.32 µM (active).
